Out of some 2,300 compounds screened, about 1,200 (52%) were called active. Another 34% or so got no clear call; they are omitted. So high a share suggests a set chosen from earlier hits. The list shows a part of the results. A number with no mark means an inactive call. The call rests on the fitted dose curve; in most records, active means well fitted inhibition curve with a large enough effect; inconclusive means small, poorly fitted or top-dose-only effect, or effect the other way; inactive means no such curve, though single readings can be large or run the other way.
On the % scale 0 is the no-effect control and ±100 the full control effect; potency means the concentration at half of the fitted maximal effect.

The assay can be described thus: Confirmation screen for delayed death inhibitors of the malarial parasite plastid, 48 hour incubation. Further: nearly all actives have a fitted effect of over 65% in size. To be noted: P. falciparum-infected erythrocytes, luciferase growth; series mostly up to 28.7 µM; activity change, negative = inhibition: at the top concentration. The source says:
The goal of this screen is to discover new antimalarial compounds that act by inhibiting the development of the apicoplast in the malarial parasite Plasmodium falciparum. The biochemical processes that make this organelle essential for erythrocytic stage parasites are not well understood. However, antibiotics, such as azithromycin and tetracycline, which target the apicoplast translational machinery, have a potent antimalarial effect. […] We have developed a cell-based assay that measures parasite growth based on the expression of an integrated copy of a firefly luciferase reporter. To detect small molecules that cause this "delayed death phenotype, erythrocytes infected with the luciferase-expressing parasites were incubated with compounds for either one or two generations, corresponding to 48 and 96 hours, respectively. Compounds that inhibit parasite growth in the second generation, but not the first, should be enriched in antimalarials that target the apicoplast. Growth inhibition is detected by a decrease in luciferase activity. MLPCN Grant: R21 NS059500 Assay Provider: David Fidock and Eric Ekland, Columbia University Keywords: NIH Roadmap, MLPCN, MLI, MLSMR, qHTS, NCGC, qHTS, malaria, luciferase, viability
Four microliters of culture medium (RPMI 1640 with 0.5% w/v Albumax (GIBCO), 24 mM sodium bicarbonate and 10 ug/mL gentamycin) were dispensed by a Multi-drop Combi into white solid 1536-well plates (Grenier) and 23 nL compound was added by a pin tool. Four microliters of infected erythrocytes (2% hematocrit, 0.1% parasitemia final concentration) in culture medium were dispensed and the plates incubated for 48 hours at 37 C in 5% CO2. Two microliters of luciferase detection reagent was added and luminescence was detected by a ViewLux (PerkinElmer) reader.
Consider `Nc1nc(C2CC2)c(Sc2sc(N)nc2C2CC2)s1`, for which the “activity change, negative = inhibition” value was -10.8%.
Regarding `CC(=O)NC[C@@H]1CN(c2ccc(N3CCOCC3)c(F)c2)C(=O)O1`, the “activity change, negative = inhibition” value is -19.4%.
With `Cc1ccc(NC(=O)CN2C(=O)S/C(=C\c3ccccn3)C2=O)cc1C`, the “activity change, negative = inhibition” value was -1.34%.
Regarding `CCN(CC)C(=O)N1c2ccccc2C=Cc2ccccc21`, the Potency was 15.8 µM (active).
Still for that read-out and setting: to `C=C(C)n1c(=O)n(Cc2ccccc2C)c2ccccc21` belongs 12.6 µM (active); to `Cc1ccccc1C1c2[nH]c3ccccc3c2CCN1Cc1cccn1-c1ncccn1` (configuration not stated), 12.6 µM (active); to `Cc1ccc(-c2cc(C(=O)N/N=C/c3ccoc3)c3ccccc3n2)cc1`, 12.6 µM (active).
As for `O=S1(=O)C=C(Sc2nc3cc(Cl)ccc3o2)c2ccccc21`, the Potency is 11.2 µM (active).
Regarding `CN(C(=O)CN1C(=O)CCSc2ccc(S(=O)(=O)N3CCCC3)cc21)c1ccccc1`, the Potency is 11.2 µM (active).
For the molecule `O=C(CCN1C(=O)S/C(=C\c2ccccc2)C1=O)NC1CCS(=O)(=O)C1` (configuration not stated), the “activity change, negative = inhibition” value was -29.3%.
For `CCOc1cc(/C=C2/C(=O)ON=C2C)ccc1OCc1ccccc1`, the “activity change, negative = inhibition” value is -1.49%.
`O=C(NCc1ccccc1)C1=C[C@@H](c2coc3ccccc3c2=O)C[C@@H](OCc2ccc(CO)cc2)O1`: the Potency was 10 µM (active).
Regarding `CCOc1ccc(CNC(=O)c2cc3oc4ccccc4c3n2C)cc1`, the “activity change, negative = inhibition” value was 1.62%.
For the molecule `CN1C(=O)C(C)(C)c2cc(S(=O)(=O)NCC3CCC(C(=O)NCc4ccc(F)cc4)CC3)ccc21` (configuration not stated), the Potency is 15.8 µM (active).
In the case of `CC(=O)c1c(C)cc(C)c(CSc2nc(C)cc(=O)[nH]2)c1C`, the “activity change, negative = inhibition” value is -19.7%.
In the case of `Cc1oc2c(c1C(=O)N1CCOCC1)C(=O)c1ccccc1C2=O`, the Potency was 2 µM (active).
For the molecule `O=C(COc1ccc(Br)cc1)Nc1cc(S(=O)(=O)N2CCCCC2)ccc1N1CCCCC1`, the Potency was 5.62 µM (active).
Take `COc1ccc(OC)c(NC(=O)c2ccccc2N(C)S(=O)(=O)c2ccc(C)cc2)c1`: the Potency is 14.1 µM (active).
The same measure, in the same setting: to `CCC(=O)Nc1cccc(C(=O)/C=C/c2cc(Br)ccc2OC)c1` belongs 10 µM (active); to `Cc1ccc(S(=O)(=O)Nc2cccc3cccnc23)cc1`, 7.08 µM (active); to `C=CCn1c(SCc2cc(=O)n3cc(C)ccc3n2)nnc1-c1ccc(F)cc1`, 14.1 µM (active).
Consider `O=C(CCN1CCN(c2ccc(F)cc2)CC1)Nc1ccccc1F`, for which the “activity change, negative = inhibition” value is -14.3%.
As to `Cc1ccc(S(=O)(=O)C2(C(=O)N3CCCCCC3)CC2)cc1`, the “activity change, negative = inhibition” value was -19.3%.
Consider `O=C(c1ccc(Cl)cc1)C(Cn1cncn1)C(Sc1ccccc1)c1ccccc1` (configuration not stated), for which the Potency was 14.1 µM (active).
Still for that read-out and setting: with `Cc1c(C(=O)N2CCN(c3ccc([N+](=O)[O-])cc3)CC2)sc2ncn(CC(=O)N3CCOCC3)c(=O)c12` the figure was 12.6 µM (active).
In the case of `CCCCNC(=O)c1onc(CSc2ccccc2C)c1C(=O)O`, the “activity change, negative = inhibition” value was 1.08%.
Regarding `Clc1cccc(OCCCCCN2CCOCC2)c1`, the “activity change, negative = inhibition” value is -3.47%.
Regarding `CCCc1cc(NCCCN2CCOCC2)n2c(nc3ccccc32)c1C#N`, the Potency is 8.91 µM (active).
Consider `O=C(CCC1CCCCC1)NCCN1C2=NC[C@H](Cc3ccccc3)N2C[C@H]1Cc1ccc(O)cc1`, for which the Potency is 11.2 µM (active).
Take `O=C(NNC(=O)c1ccc(Br)s1)c1ccc(F)c(S(=O)(=O)N2CCOCC2)c1`: the “activity change, negative = inhibition” value was -20.8%.
For `COCCn1c(C)cc(C(=O)CSc2cc(C)c3ccc(OC)cc3n2)c1C`, the Potency is 12.6 µM (active).
In the case of `COC(=O)c1ccccc1SC1CC(=O)N(c2ccccc2)C1=O` (configuration not stated), the “activity change, negative = inhibition” value is -4.09%.
For the molecule `O=C(CN1C2=NCCCN2c2ccccc21)c1ccc2c(c1)OCO2`, the Potency is 11.2 µM (active).
For `O=C(Nc1cccc(S(=O)(=O)NCc2ccco2)c1)c1cc(-c2ccc(F)cc2)nc2ccccc12`, the “activity change, negative = inhibition” value is -0.526%.
For `COc1ccc2nc3cc(Cl)ccc3c(Nc3cc(C(C)C)c(O)cc3C)c2c1`, the Potency is 0.0224 µM (active).
Turning to `Cc1noc(C)c1C(=O)Nc1nc(-c2ccc(F)cc2)cs1`, the “activity change, negative = inhibition” value is 12.2%.
For the molecule `COc1cc(/C=N/NC(=O)c2cc(-c3ccccc3OC(C)C)nc3ccccc23)ccc1O`, the Potency was 14.1 µM (active).
On the same count and under the same terms, with `Cc1ccc(NC(=O)C(=Cc2ccc(C(=O)O)cc2)C(=O)Nc2ccc(C)cc2C)c(C)c1` the figure was 10 µM (active); with `CC(=O)N1CCc2cc(S(=O)(=O)NCCC(=O)N3CCN(c4ccccn4)CC3)ccc21`, 11.2 µM (active).
In the case of `O=C(Nc1ccccc1SCC1CSc2nc3ccccc3c(=O)n21)c1cccc(Cl)c1` (configuration not stated), the Potency is 11.2 µM (active).
As to `CCc1ccc(-c2nc3ccc(Br)cc3c(C(=O)O)c2C)s1`, the “activity change, negative = inhibition” value was -27.6%.
On to `O=C(CSc1nc2ccccc2n1-c1ccccc1)Nc1ncc(Cl)cc1Cl`, for which the Potency is 11.2 µM (active).
Consider `Cc1ccc(N(Cc2ccco2)C(=O)c2ccc(N3CCCCC3)c([N+](=O)[O-])c2)cc1`, for which the Potency was 11.2 µM (active).
The same measure, in the same setting: to `COc1ccc2nc3sc(C(=O)NCCN4CCc5ccccc5C4)cc3cc2c1` belongs 8.91 µM (active); to `Cc1cccc(N(Cc2ccccc2)C(=O)CSC(C)C(=O)Nc2cc(C)on2)c1` (configuration not stated), 11.2 µM (active).
On to `Cc1cccc(-n2ccc(=O)c(C(=O)Nc3ccc(S(=O)(=O)N4CCOCC4)cc3)n2)c1`, for which the Potency is 11.2 µM (active).
The same measure, in the same setting: with `CCOC(=O)C1CCN(c2cc3c(cc2NC(=O)c2ccccc2Cl)n(C)c(=O)n3C)CC1` the figure was 11.2 µM (active); with `CCC(C(=O)Nc1sc(C(N)=O)c(C)c1C(=O)OC)c1ccccc1` (configuration not stated), 12.6 µM (active).
`COc1ccc(CNS(=O)(=O)c2ccc3c(c2)N(C(C)=O)CC(C)S3)cc1` (configuration not stated): the Potency was 12.6 µM (active).
`Cc1ccc2c(c1)C1CC(C)(O2)N(c2cccc(C(=O)N3CCN(c4ccccn4)CC3)c2)C(=O)N1` (configuration not stated): the Potency is 12.6 µM (active).
For `Cc1cc(C)c(NC(=O)c2cccc3c2C(=O)N(C2CCCCC2)C3)c(C)c1`, the Potency is 10 µM (active).
Turning to `COc1ccc(/C=C/C(=O)NC(=S)NN2CCCCC2c2cccnc2)cc1` (configuration not stated), the Potency is 12.6 µM (active).
For the molecule `COc1ccc(NC(=O)c2cc([N+](=O)[O-])ccc2N2CCN(C)CC2)cc1`, the “activity change, negative = inhibition” value was -7.89%.
For `CCOC(=O)N1CCN(C(=O)c2ccc3c(c2)N(Cc2cc(C)ccc2C)C(=O)c2ccccc2S3=O)CC1` (configuration not stated), the Potency is 4.47 µM (active).
Still for that read-out and setting: to `Cc1cc(C)c(C(=O)/C=C/c2cccc3ccccc23)c(=O)[nH]1` belongs 8.91 µM (active); to `Nc1ccc2nc(-c3ccc(-c4nc5ccc(N)cc5[nH]4)cc3)[nH]c2c1`, 7.08 µM (active).
For the molecule `Cc1cccc(-n2c(C)cc(/C=N\NC(=O)c3cccs3)c2C)c1`, the Potency is 11.2 µM (active).
As to `CCn1c(=O)cc(C(=O)OC)sc1=Nc1ccc(F)c(F)c1`, the “activity change, negative = inhibition” value was -21.8%.
With `Cc1cccc(N/N=C(\C(N)=O)C2=NC(C)(C)Cc3ccccc32)c1`, the Potency is 4.47 µM (active).
For the molecule `CCOC(=O)C1CCN(C(=O)CCc2nnc3ccc(NCc4ccco4)nn23)CC1`, the Potency was 10 µM (active).
Regarding `COc1ccccc1CN1CCCC(CN(CCN(C)C)C(=O)c2ccc(C)cc2)C1` (configuration not stated), the Potency is 15.8 µM (active).
With `CC[n+]1ccc(/C=C/c2c[nH]c3ccccc23)cc1`, the Potency is 0.355 µM (active).
For the molecule `C=CCNC(=S)N/N=C/c1ccc(-c2cc(Cl)ccc2Cl)o1`, the Potency was 12.6 µM (active).
Regarding `CN1CC2=Cc3ccccc3OC23Oc2ccccc2C=C3C1`, the Potency is 3.98 µM (active).
The same measure, in the same setting: with `Cc1cccc(-c2ccc3ncnc(NCc4cccs4)c3c2)c1` the figure was 7.08 µM (active).
As for `CCOc1ccc(-c2cc(C(=O)N/N=C(\C)c3cccnc3)c3ccccc3n2)c(OCC)c1`, the Potency was 14.1 µM (active).
`CC(=O)c1ccccc1OCC(O)CN1CCN(C(c2ccccc2)c2ccccc2)CC1` (configuration not stated): the Potency was 2.24 µM (active).
On to `COc1ccc(NC(=O)Cc2coc3cc(C)c(C(C)C)cc23)cc1S(=O)(=O)N1CCOCC1`, for which the Potency is 12.6 µM (active).
Same read-out and setting: to `CCOc1ccc(N(C(=O)c2snc(C(N)=O)c2N)C(C(=O)NCC2CCCO2)c2c[nH]c3ccccc23)cc1` (configuration not stated) belongs 3.55 µM (active); to `CC#CC#Cc1cccc(=O)o1`, 8.91 µM (active).
As for `CCOc1ccc2c(c1)C(c1ccccc1)=NNC(c1ccccc1)=N2`, the Potency was 12.6 µM (active).
For the molecule `COC(=O)[C@@]1(Cc2ccc(F)cc2)[C@@H]2[C@@H](CC(=O)[C@H]2CC(=O)C(=O)N(C)C)CN1C(=O)c1ccccc1`, the Potency is 11.2 µM (active).
For the molecule `C(=C\c1nc(N2CCCCCC2)c2ccccc2n1)/c1ccccc1`, the Potency is 6.31 µM (active).
On to `CCOC(=O)C1=C(C)NC(C)=C(C(=O)OCC)C1c1cc(N)ccc1OC(F)F`, for which the Potency is 5.62 µM (active).
On to `C[C@H]1[C@@H](OC(=O)CCC(=O)O)OC2OC3(C)CC[C@H]4[C@H](C)CC[C@@H]1[C@@]24OO3` (some centres not stated), for which the Potency is 0.0398 µM (active).
For the molecule `CN(CCC#N)C(=O)COC(=O)c1ccc2[nH]c3c(c2c1)CCCC3`, the “activity change, negative = inhibition” value was -8.6%.
Take `O=C1NC(=S)S/C1=C\C=C\c1ccc([N+](=O)[O-])o1`: the Potency is 1.78 µM (active).
As for `O=C(COc1ccccc1Cl)NC(=S)N1CCc2ccccc21`, the Potency was 12.6 µM (active).
The same measure, in the same setting: to `Cc1ccc(Nc2cc(C)c3ccc(O)cc3n2)cc1C` belongs 0.224 µM (active); to `COc1cccc(/C=N/NC(=O)c2nc(-c3ccccc3)cc(-c3ccccc3)n2)c1O`, 6.31 µM (active).
Take `O=C(O)CCNS(=O)(=O)c1cccc(Br)c1`: the “activity change, negative = inhibition” value is -11.5%.
Turning to `Cc1cccc(NC(=O)C(C)Sc2nc3ccccc3c(=O)n2CCCN2CCOCC2)c1` (configuration not stated), the Potency was 12.6 µM (active).
Take `Cc1cc(NC(=O)COC(=O)c2ccccc2S(=O)(=O)N(C)c2ccccc2)no1`: the Potency was 8.91 µM (active).
On to `O=C(NCc1cccc(Cl)c1)C1CCC(=O)N(CC2CCCCC2)C1` (configuration not stated), for which the Potency is 14.1 µM (active).
Still for that read-out and setting: to `CCn1c2ccccc2c2c3ncc4cccn4c3ccc21` belongs 14.1 µM (active); to `CCc1ccc(NC(=O)CSc2nc3n[nH]c(C)c3c(=N)n2-c2cccc(OC)c2)cc1`, 5.62 µM (active).
Consider `Cc1cc(C)n(-c2ccc(C(=O)Nc3ccc(S(=O)(=O)NCc4ccco4)cc3)cc2)n1`, for which the Potency was 10 µM (active).
With `CN1CCN(c2ccccc2NC(=O)c2cccc(OCc3ccccc3)c2)CC1`, the Potency was 7.94 µM (active).
`CC(C)(C)c1ccc(C(O)CCCN2CCC(C(O)(c3ccccc3)c3ccccc3)CC2)cc1` (configuration not stated): the Potency is 12.6 µM (active).
Consider `COc1ccccc1CNC(=O)c1ccc2c(=O)n3c(nc2c1)CCCCC3`, for which the Potency was 11.2 µM (active).
The same measure, in the same setting: to `Cc1ccc(CS(=O)(=O)Cc2ccc(C(=O)NC3CCCC3)o2)cc1` belongs 11.2 µM (active).
`OC1(c2cccs2)CN(c2ccc(Cl)cc2)C2=[N+]1CCCC2` (configuration not stated): the Potency was 10 µM (active).

For the origin of these results see PubChem BioAssay AID504850 (National Center for Advancing Translational Sciences (NCATS), 2011).
